Only a selection was taken, and hits are over-represented in it overall.
CBX7 inh – inhibitors of human CBX7 binding to H3K27me3 peptide | O95931 | AlphaScreen His6-CBX7 / biotin-H3K27me3 peptide binding; hits give low values | normalised signal (fraction of DMSO) (test concentration not listed) | 66,000 tested, 1.1% active | AID 1224903; in the data active = normalised signal below about 0.5
Target sequence (O95931 whole entry, looked up): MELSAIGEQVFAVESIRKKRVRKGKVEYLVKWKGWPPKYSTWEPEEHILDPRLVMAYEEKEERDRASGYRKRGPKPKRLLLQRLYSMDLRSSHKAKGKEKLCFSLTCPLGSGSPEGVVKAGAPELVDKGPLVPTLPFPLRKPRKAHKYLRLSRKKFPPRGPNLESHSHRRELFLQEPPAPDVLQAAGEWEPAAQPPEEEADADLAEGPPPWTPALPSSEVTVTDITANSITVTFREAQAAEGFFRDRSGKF
The depositor's hits bear a star; ! = repeats disagree.

SMILES	CBX7 inh
Cc1ccc(-c2csc(Nc3ccccc3Cl)n2)cc1	1
CCOc1ccccc1Nc1nc(-c2c(C)nc3sccn23)cs1	1
CCCCNC(=O)CC(C(=O)N1CCc2ccccc21)n1ccnc1 (stereo not drawn)	1
CCC1CCCCN1S(=O)(=O)c1ccc(NC(=O)c2oc3ccccc3c2C)cc1 (stereo not drawn)	0.93
COc1ccccc1C(=O)NC(C)C(c1cccs1)N1CCN(c2ccccc2F)CC1 (stereo not drawn)	0.74
CCCCNC(=O)c1cc(Nc2ccc(OCC)cc2)nc2ccccc12	0.98
C=CCn1c(=O)c(C(=O)Nc2ccc(OCC)cc2)c(O)c2ccccc21	1.1
CCOC(=O)c1[nH]c2ccc(OCc3ccccc3)cc2c1C	1.1
CCOC(=O)c1cnc2ccc(OCC)cc2c1Nc1cccc(C(F)(F)F)c1	1.1
Cc1ccc2nc(-c3ccccn3)c(Nc3ccc(F)cc3)n2c1	0.21*
COc1cc(Nc2nc(-c3ccc(CC(C)C)cc3)cs2)c(OC)cc1Cl	0.48*
O=C(Nc1nnc(-c2cccs2)o1)c1ccc(S(=O)(=O)N2CCCC2)cc1	0.13*
Cc1ccc(NC(=O)CCc2nnc3ccc(NCc4ccc5c(c4)OCO5)nn23)cc1	0.94
Cc1ccc(Cl)c(OCC(O)Cn2cnc3cc(C)c(C)cc32)c1 (stereo not drawn)	0.72
CCOC(=O)c1cnc2ccc(OCC)cc2c1Nc1ccc2c(c1)OCO2	0.42*
Cc1[nH]c2ccc(OC(F)(F)F)cc2c1CCNC(=O)c1cccnc1	0.93
Cc1c(NC(=O)c2ncn[nH]2)cccc1-c1nc2cc(Cl)ccc2o1	0.12*
CCOC(=O)c1cnc2c(C)cc(Cl)cc2c1Nc1cccc(C(=O)O)c1	0.76
Cc1ccc(-n2ncc(C(=O)Nc3cc(C)cc(C)c3)c2C2CCN(C(=O)OC(C)(C)C)CC2)cc1	1
O=C(Nc1nnc(-c2ccccc2)o1)c1ccc(F)c(S(=O)(=O)N2CCOCC2)c1	0.12*!
COc1ccc(OC)c(NS(=O)(=O)c2ccc(OC)c3ncccc23)c1	1
Cc1ccc(CCNC(=O)c2cc(=O)[nH]c3ccc(Br)cc23)cc1	0.94
Cc1nc(Nc2cccc(C(F)(F)F)c2)c2c3c(sc2n1)CCCC3	1.3
CC1(C)CC(=O)C2=C(C1)N(c1ccc(C(F)(F)F)cc1)C(=O)CC2c1ccsc1 (stereo not drawn)	0.99
COc1ccc(-n2nnc3c(=O)n(CC(=O)Nc4ccccc4F)cnc32)cc1	1.1
SMILES	CBX7 inh
CCOc1ccc(N2CCc3c2nc2ccc(Br)cc2c3N)cc1	0.21*
CCN(CC)CCCNC(=O)CN1C(=O)CCSc2ccccc21	1
CCN1CCN(c2ncc(C(=O)Nc3ccc(F)cc3Cl)c3ccccc23)CC1	1.6
Cc1cc(C)n(-c2nc3ccccc3nc2Nc2ccc(F)cc2)n1	1.2
COc1ccc(C(=O)NCCc2cc3ccc(OC)cc3[nH]c2=O)cc1	0.99
O=C(CN1C(=O)COc2ccc(S(=O)(=O)N3CCOCC3)cc21)NCCCN1CCCC1	1
COc1ccc(N2C(=O)c3ccccc3C2=O)cc1NC(=O)c1ccccc1	1
CN1CCN(C2CC(=O)N(c3cccc(Cl)c3)C2=O)CC1 (stereo not drawn)	1.3
Cc1ccc(NC2c3ccccc3C(=O)N2c2ccc(Cl)cn2)cc1F (stereo not drawn)	1.2
Cc1ccc(S(=O)(=O)c2nc(-c3ccccc3C)oc2N2CCCCCC2)cc1	0.9
CCOCCCNC(=O)c1ccc2c(c1)N(Cc1cc(C)ccc1C)C(=O)c1ccccc1S2=O (stereo not drawn)	0.97
Brc1ccc2nc(-c3ccccn3)c(Nc3ccccc3)n2c1	0.96
O=C(Nc1nnc(-c2ccccc2)o1)c1ccc(Cl)c(Cl)c1	0.79
CCC1=Nc2cc(C(=O)NC3CCCc4ccccc43)ccc2Sc2ccc(Cl)cc21 (stereo not drawn)	0.94
CCCn1cc(C2CC(=O)N(c3ccc(Br)cc3)C2=O)c2ccccc21 (stereo not drawn)	1.1
CN(C1CCCCC1)S(=O)(=O)c1ccc(C(=O)Nc2nnc(-c3cccs3)o2)cc1	0.92
O=C(CSc1nnc(Cc2cc(=O)[nH]c(=O)[nH]2)n1-c1ccccc1)NCc1ccccc1Cl	1.1
COc1ccc(C2C(C(=O)Nc3ccc(C)c(F)c3)CCC(=O)N2c2ccc3c(c2)OCO3)cc1 (stereo not drawn)	0.99
CCN(CCCNC(=O)CCn1c(=O)[nH]c2ccccc2c1=O)c1cccc(C)c1	1
COc1ccc(OC)c(NC(=O)c2c(NCc3cccnc3)sc3c2CCC(C)C3)c1 (stereo not drawn)	0.65
COc1ccc(Nc2nc(N3CCCC3)c3ccccc3n2)cc1	0.49*
COc1ccc(OC)c(CNC(=O)CN2C(=O)CSc3ccccc32)c1	1
O=C(CS(=O)(=O)c1nc(-c2ccccc2)cn1-c1ccc(Cl)cc1)Nc1ccccc1F	0.48*
Oc1cccc(-c2nc(-c3ccccc3)c(-c3ccc(F)cc3)[nH]2)c1	0.35*
Cc1ccn2c(NC(=O)c3ccc(F)cc3)c(-c3ccc(F)cc3)nc2c1	1.1
SMILES	CBX7 inh
COc1ccc(Nc2cc(C(=O)N3CCCC3)c3ccccc3n2)cc1	0.95
Cc1[nH]c2ccccc2c1CCNC(=O)c1ccccc1OC(C)C	1.1
COc1ccc(NC(=O)c2sc3nc(-c4ccc(F)cc4)cn3c2C)cc1OC	0.93
COc1ccc(OC)c(NC(=O)c2c(NCc3ccc(N(C)C)cc3)sc3c2CCCC3)c1	0.48*
CCOc1ccc(NC(=O)c2cnn(-c3ccccc3)c2C2CCN(C(=O)OC(C)(C)C)CC2)cc1	0.98
CCCCN(CCCC)S(=O)(=O)c1ccc(C(=O)Nc2nnc(-c3ccc(Cl)s3)o2)cc1	1

Screens as filed in PubChem BioAssay.
